Screens as filed in PubChem BioAssay.
Anthrax LT inh: anthrax lethal toxin internalization inhibition; Cells, anthrax lethal toxin internalization, FRET ratio (460/530); Potency, µM (series often up to 40 µM), inactives show at the top dose activity change, negative = inhibition, hits mostly inhibitors; hit rate 0.67% among 70,000; AID 912; further: on the % scale 0 is the no-effect control and ±100 the full control effect; nearly all actives have a fitted effect of over 50% in size
AmpC inh det: blocks E. coli AmpC beta-lactamase in presence of detergent; purified AmpC, nitrocefin hydrolysis with detergent; P00811; hit rate 0.09% among 71,000; Potency, µM (titrated, usually from 28.7 µM), without a hit: at the highest dose activity change, negative = inhibition; active means well fitted curve in the direction sought with a large enough effect; inconclusive means small, poorly fitted or top-dose-only effect; further: on the % scale 0 is the no-effect control and ±100 the full control effect
Target sequence (P00811 whole entry, looked up): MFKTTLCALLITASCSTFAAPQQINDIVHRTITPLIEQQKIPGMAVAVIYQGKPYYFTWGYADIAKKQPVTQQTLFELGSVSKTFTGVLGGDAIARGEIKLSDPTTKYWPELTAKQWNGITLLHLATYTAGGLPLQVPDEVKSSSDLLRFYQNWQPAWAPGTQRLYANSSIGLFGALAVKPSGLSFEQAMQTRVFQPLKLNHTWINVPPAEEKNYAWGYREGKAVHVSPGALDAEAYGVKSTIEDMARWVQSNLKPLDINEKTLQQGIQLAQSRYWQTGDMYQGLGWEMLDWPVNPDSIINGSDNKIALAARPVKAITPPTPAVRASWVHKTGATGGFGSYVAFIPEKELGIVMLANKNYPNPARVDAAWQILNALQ
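E. coli AmpC (5.3 nM) in 20 mM phosphate pH 7.0 with 0.01% Triton X-100, preincubated 15 min RT with compound; nitrocefin (2 uL of 800 uM stock) hydrolysis followed by 480 nm absorbance every 20 s over 4 min.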
Prx2 Sm inh: Schistosoma mansoni Prx2 inhibition; S. mansoni Prx2 activity coupled to TGR/GSH (TGR is thioredoxin glutathione reductase), NADPH fluorescence loss, qHTS; Potency, µM; hit rate 0.07% among 65,000
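Purified S. mansoni TGR and Prx2 in pH 7.4 phosphate buffer with EDTA and Tween-20 were preincubated with compounds for 15 min. Further NADPH/GSH was added, then a 2.5 mM H2O2 aliquot initiated turnover, followed kinetically by NADPH fluorescence.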
AmpC nodet inh: AmpC beta-lactamase inhibition, detergent-free assay; hit rate 1.8% among 71,000; Potency, µM (doses to about 28.7 µM), without a hit: at the top dose activity change, negative = inhibition; P00811; AmpC nitrocefin hydrolysis, absorbance 480 nm, no detergent; AID 585; further: % of control where 0% means no effect
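AmpC in 20 mM phosphate buffer pH 7.0 was preincubated 15 min at room temperature with compounds. Nitrocefin (800 uM stock) was then added and hydrolysis followed at 480 nm every 20 s for 4 min.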
The depositor's hits bear a star; ? = inconclusive; . = no result given; [ ] = remark or other dose. A selection: hits, their analogues and other compounds. The true share with any hit is near 2.4%. Unless noted, the call rests on the fitted dose curve. Potency means the concentration at half of the fitted maximal effect.

SMILES | Anthrax LT inh | AmpC inh det | Prx2 Sm inh | AmpC nodet inh
CCOc1ccc(C(=O)c2ccc(OCC)c(N)c2)cc1N | 10µM* | 5% | . | 11%
CN(C1CCCCC1)S(=O)(=O)c1ccc2c(c1)c(=O)c(C(=O)NCCN1CCCC1)cn2C | 10µM* | 10% | >57 | 91%
C=CCOC(=O)C1=C(C)Nc2nnnn2C1c1cccc(OC)c1OC (stereo not drawn) | 5% | -3% | >57 | 32%
CNc1sc(C(=O)c2cccs2)c(N)c1-c1nc2ccccc2s1 | ? | -2% | >57 | 13µM*[single pt active]
COc1cc(C2CC(=O)N3CN(c4ccccc4C)CSC3=C2C#N)cc(OC)c1OC (stereo not drawn) | ? | -6% | >57 | 48%
Cc1cc(Br)c(S(=O)(=O)NCCN2CCOCC2)cc1C | -20% | 6% | . | 12%
O=c1c(-c2ccccc2)nc2cncnc2n1Cc1ccccc1 | ? | 2% | >57 | 28%
COc1ccc(-c2nnc(NC(=O)c3ccc(S(=O)(=O)N4CCCc5ccccc54)cc3)o2)cc1 | -13% | 9% | >57 | 13µM*
COCc1cc(C)nc(N2CCN(c3ccccc3)CC2)c1C#N | 10µM* | 17% | >57 | 10%
Nc1nc2n(n1)C(c1c(F)cccc1Cl)CC(c1ccc(F)cc1)N2 (stereo not drawn) | -2% | 15% | >57 | 4µM*[single pt active]
O=C1C2C3C=CC(C3)C2C(=O)N1CCCCN1C(=O)C2C3C=CC(C3)C2C1=O (stereo not drawn) | -2% | -3% | >57 | 1%
Cc1cc2n(n1)C(c1ccsc1)Nc1ccccc1-2 (stereo not drawn) | -8% | -5% | >57 | 10%
COc1ccc(OCC(=O)N2CCN(c3nnc(-c4ccccc4)c4ccccc34)CC2)cc1 | ? | -2% | >57 | 108%
COc1cccc(-c2ccc3ncnc(N(C)C)c3c2)c1 | ? | 10µM* | >57 | 6.3µM*
COC(=O)c1cc(-c2ccc(OC)c(OC)c2)on1 | -2% | 0% | >57 | 10%
CCOC(=O)N1CCN(C(=O)c2cc3c(=O)[nH]c4ccccc4c3s2)CC1 | -11% | -3% | >57 | 41%
Cc1cc2ccccc2n1CCNC(=O)C(C)C | -6% | 10% | >57 | 22%
CN(Cc1ccccc1)C(=O)CCS(=O)(=O)c1ccc2c(c1)n(C)c(=O)c(=O)n2C | ? | 14% | >57 | 4µM*[single pt active]
COc1ccc(S(=O)(=O)N(CCCN2CCCC2=O)Cc2cc3c(C)cc(C)cc3[nH]c2=O)cc1 | 4% | 1% | 20* | 178%
N#Cc1c(NC(=O)CSc2ncnc3sccc23)oc(-c2ccco2)c1-c1ccco1 | ? | 12% | >57 | 7.9µM*
O=c1c2ccccc2nc(SCc2nnc(-c3ccccc3Br)o2)n1-c1ccccc1 | 15% | -2% | >57 | 20µM*
CCOC(=O)N1CCN(c2c(Nc3cc(C)[nH]n3)c(=O)c2=O)CC1 | -5% | 12% | ? | 2.5µM*[single pt active]
Cc1cc(NC(=O)C2CCCN(S(=O)(=O)c3c(C)noc3C)C2)no1 (stereo not drawn) | -5% | 13% | >57 | 4µM*[single pt active]
CCN(CC)CC[n+]1ccc2c(C)c3[nH]c4ccccc4c3c(C)c2c1 | 4µM* | -2%[5.75 µM] | >57 | -10%[5.75 µM]
O=C(Cc1coc2cc3c(cc12)CCC3)OCc1cc(=O)n2c(n1)sc1ccccc12 | 0% | -1% | >57 | 10µM*
SMILES | Anthrax LT inh | AmpC inh det | Prx2 Sm inh | AmpC nodet inh
Cc1cc(C)cc(N(CC(=O)N2CCN(c3ccccc3)CC2)S(=O)(=O)c2c(C)noc2C)c1 | ? | 15% | >57 | 108%
CSc1nc(C)cc(OCC(=O)N2CCOCC2)n1 | 9% | -3% | >57 | -3%
O=C(CSc1nnc(COc2cccc3cccnc23)o1)c1ccc(F)cc1 | -4% | -7% | >57 | 32%
CCCCOc1ccc(-c2c(C#N)c(N)nc(SCC(N)=O)c2C#N)cc1 | ? | 6% | >57 | 20µM*[single pt active]
O=C(Nc1nc(-c2ccc(S(=O)(=O)N3CCCCCC3)cc2)cs1)c1cccs1 | ? | -3% | >57 | 7.9µM*
O=C(CC1Oc2ccccc2NC1=O)NCc1ccccc1 (stereo not drawn) | -10% | 5% | >57 | -3%
Cc1cc(C)n(CC(O)COc2ccccc2C(=O)Nc2ccccc2)n1 (stereo not drawn) | -17% | 15% | >57 | 20%
O=C(Nc1nnc(N2CCCCCC2)s1)c1cc(-c2ccc(Br)cc2)on1 | -11% | 11% | >57 | 4µM*[single pt active]
CCCCc1ccc(NC(=O)C2CCN(S(C)(=O)=O)CC2)cc1 | ? | -3% | >57 | 16%
CCN1CCN(c2cc(C)c3cc(NC(=O)c4ccc5c(c4)OCO5)ccc3n2)CC1 | 10µM* | 11% | >57 | 60%
CCc1ccc(C2C(C#N)=C(N)SC(N)=C2C#N)cc1 | 13µM* | -7% | . | -16%
Cc1nc(N2CCN(C(=O)CCC(=O)O)CC2)c2c(C)c(C)sc2n1 | ? | 10% | >57 | -4%
CCCC(=O)c1cc(F)c(N2CCN(S(=O)(=O)c3ccccc3)CC2)cc1C | -21% | 24% | >57 | 17%
